Assay outcomes as filed in PubChem BioAssay.
BJeLR viability = kills HRASV12-expressing BJeLR cells; inhibition, % (test concentration not listed); BJeLR (HRASV12) viability, CellTiter-Glo ATP luminescence, 48 h; 0.17% of 300,000 active; AID 1554; in the data active = inhibition above about 50%
UGM FP inh = blocks M. tuberculosis UGM enzyme; P9WIQ1; purified UGM, fluorescence polarization probe displacement; inhibition, % at 10 µM; 0.06% of 320,000 active; in the data active = inhibition above about 10%, passing the limit was not always enough
Target sequence (P9WIQ1 whole entry, looked up): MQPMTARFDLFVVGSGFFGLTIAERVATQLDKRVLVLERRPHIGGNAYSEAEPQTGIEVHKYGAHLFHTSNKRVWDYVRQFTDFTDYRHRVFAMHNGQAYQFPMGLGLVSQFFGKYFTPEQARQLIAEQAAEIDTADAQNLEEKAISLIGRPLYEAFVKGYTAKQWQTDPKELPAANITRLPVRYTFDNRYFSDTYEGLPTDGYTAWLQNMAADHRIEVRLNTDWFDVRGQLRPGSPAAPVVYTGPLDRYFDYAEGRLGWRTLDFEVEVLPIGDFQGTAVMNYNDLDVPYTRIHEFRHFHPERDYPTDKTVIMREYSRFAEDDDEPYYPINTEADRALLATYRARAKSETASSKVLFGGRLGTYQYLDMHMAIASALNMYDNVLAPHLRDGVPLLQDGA
FadD28 binding = blocks FadD28 binding to the bisubstrate probe. fluorescence polarization. inhibition, % at 12.5 µM. 0.22% of 360,000 active. AID 588549; in the data active = inhibition above about 8.5%, passing the limit was not always enough
Rv3671c protease = Rv3671c (M. tuberculosis) protease inhibition; 0.048% of 320,000 active; P9WHR9; inhibition, % at 5.96 µM; in the data active = inhibition above about 38%;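 also: extracellular domain of Rv3671c used as enzyme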
PrP 5UTR inh = inhibition of PrP 5' UTR reporter expression; cell-based PrP 5' UTR mRNA reporter, plate reader; 0.35% of 340,000 active; AID 488862; inhibition, % (test concentration not listed); in the data active = inhibition above about 52%
RecA intein inh = blocks M. tuberculosis RecA intein splicing; inhibition, % (concentration not given with the values); cell-free RecA intein splicing, fluorescence; 0.75% of 290,000 active; P9WHJ3; in the data active = inhibition above about 30%
GFP chromo cs = counter-screen GFP chromophore formation inhibition; 83% of 2,100 active; AID 434968; shares compounds with RecA intein inh; EC50, µM; cell-free GFP chromophore formation, fluorescence; call rule not given here
Hits are given with their value; – = inactive; ? = inconclusive; · = no result shown. This is a sample that favours compounds with a hit; in the whole collection about 1.3% have one here.

SMILES	BJeLR viability	UGM FP inh	FadD28 binding	Rv3671c protease	PrP 5UTR inh	RecA intein inh	GFP chromo cs
COc1ccc(-c2c(=O)n(OC)c3ccccc3[n+]2[O-])cc1OC	–	–	–	–	–	42.2	–
CCc1ccc(S(=O)(=O)/N=C2\C=C(Nc3ccc(O)cc3)C(=O)c3ccccc32)cc1	–	–	?	–	–	97.3	0.498
CCOC(=O)CS(=O)(=O)c1nc(-c2ccccc2)cc(C(F)(F)F)n1	–	–	–	–	–	72	5.9
Cc1cc2nc(C(C)(C)C)c(Cc3cccc(F)c3)n2c(C)c1Br	·	·	–	·	·	·	·
Nc1ccc2nc(-c3ccccc3)[nH]c2c1	–	–	–	–	–	–	·
O=C(O)CSc1cc(NS(=O)(=O)c2ccc(Cl)cc2)c2ccccc2c1O	–	–	–	–	–	96	9.8
CC1=NN(c2ccccc2)C(=O)C1=C(C)C	–	–	–	–	–	55.4	8.45
COc1cc(/C=C2/C(=O)NN(c3ccccc3)C2=O)cc(Br)c1O	–	–	–	–	–	–	·
CC(Cl)C(=O)Nc1cc(C(C)(C)C)nn1-c1ccccc1 (configuration not stated)	–	–	–	–	–	–	·
O=C1c2ccccc2C(=O)C12OC2c1ccc(Cl)cc1 (configuration not stated)	–	–	·	–	·	72	–
COc1ccc(S(=O)(=O)Nc2cc(SCC(=O)O)c(O)c3ccccc23)cc1	–	–	–	–	–	96	0.65
COc1ccc(C(O)c2nccc3cc(OC)c(OC)cc23)cc1OC (configuration not stated)	–	–	–	–	–	53	25
CC1=NNC(=O)C1Cc1ccccc1C (configuration not stated)	–	–	–	–	–	95.3	0.737
Oc1ccc(N=Cc2ccc(O)c(O)c2)cc1	–	–	?	–	–	85.7	24.3
C(=N\Nc1nc2ccccc2[nH]1)/c1cccc2nccnc12	–	–	–	–	–	–	·
Nc1ccc2c(c1)C(=O)C(=O)c1ccccc1-2	114	–	–	–	–	97	5.1
CCN(CC)CC(O)c1ccc2ccc3ccc(O)cc3c2c1 (configuration not stated)	·	·	–	·	–	·	·
COc1cccc2sc(N(CCCN(C)C)C(=O)c3ccc(S(=O)(=O)N4CCc5ccccc5C4)cc3)nc12	–	–	–	–	–	–	·
CCN(CC)c1ccccc1	·	–	–	–	–	·	·
CC(=O)n1cc(N(C(=O)CCl)c2ccc(Cl)cc2)c2ccccc21	108	–	–	–	·	59	1.3
O=C1N[C@@H](Cc2ccccc2)C(=O)N1CCN1CCOCC1	–	–	–	–	–	–	·
CCCCCCOC(=O)CC1CC(C(C)=O)C1(C)C (configuration not stated)	·	·	–	·	–	·	·
N#CC1=C(N)Oc2n[nH]c(-c3ccc(F)cc3)c2C1c1cccnc1 (configuration not stated)	–	·	–	·	–	75	16
Cc1[nH]nc2c1C(CCc1ccccc1)C(C#N)=C(N)O2 (configuration not stated)	–	–	–	–	–	70	29
CC(=O)Oc1ccc2ccccc2c1C(NC(=O)Cc1ccccc1)c1ccc(Cl)cc1 (configuration not stated)	–	–	–	–	–	43.2	–
SMILES	BJeLR viability	UGM FP inh	FadD28 binding	Rv3671c protease	PrP 5UTR inh	RecA intein inh	GFP chromo cs
Cc1[nH]nc2c1C(c1c[nH]c3ccccc13)C(C#N)=C(N)O2 (configuration not stated)	–	–	–	–	–	90.1	7.55
Cc1ccc(C2C(C#N)=C(N)Oc3n[nH]c(-c4cccnc4)c32)o1 (configuration not stated)	–	–	–	–	–	53	38
CSc1nnc(NC(=O)C23CC4CC(CC(C4)C2)C3)s1	–	–	–	–	–	–	–
C=CCn1c(-c2cccnc2Cl)nc2cc(Cl)c(Cl)cc21	–	–	–	–	–	–	·
O=C(C/C=N\OCc1c(Cl)cccc1Cl)Oc1ccc(Cl)cc1Cl	–	–	–	–	–	45.3	27.1
Cc1cc(=O)n2nc(N3CCCC(C(=O)Nc4cccc(C)c4C)C3)sc2n1 (configuration not stated)	·	·	–	·	·	·	·
CC(C)(C)c1cc(C(c2cccnc2)N2CCN(CCO)CC2)cc(C(C)(C)C)c1O (configuration not stated)	–	–	–	–	–	37.9	35.3
COc1ccc(Cn2c(O)c(/C=N/NC(=O)c3ccccc3O)c(=O)[nH]c2=O)cc1	–	–	17	–	–	31	–
CN(Cc1ccccc1)C(=O)CN1CCN(S(=O)(=O)c2ccccc2F)CC1	·	·	–	·	·	·	·
N#CC1=C(N)Oc2n[nH]c(-c3ccccc3)c2C1c1ccncc1 (configuration not stated)	–	–	–	–	–	65	27
CC(/C=C1\SC(=S)N(CC(=O)O)C1=O)=C\c1ccccc1	–	–	–	–	–	–	·
CCN1C(=O)c2c(C)nc3ccccc3c2C1=O	–	–	–	–	–	47	2.2
CCN(CC)C(=O)c1ccc2c(c1[N+](=O)[O-])C(=O)c1ccccc1C2=O	–	–	·	–	·	42	–
COc1cc(/C=C2/C(=O)N(c3ccc(C(=O)O)cc3)N=C2C)cc(OC)c1O	–	–	–	·	–	–	·
N#C/C(=C/C1=C(N2CCOCC2)C(=C/c2ccc(Cl)cc2Cl)/CC1)C(=O)Nc1ccccc1F	·	·	–	·	–	·	·
CCCN(CCC)CCCNC(=O)C1c2cc(OC)c(OC)cc2C(=O)N(C)C1c1cccs1 (configuration not stated)	–	–	–	–	–	–	·
COC(=O)c1[nH]c2c(c1C)C(=O)CC(c1cc(OC)ccc1OC)C2 (configuration not stated)	–	–	–	–	–	–	·
COc1ccc(N2c3ccccc3CN(Cc3ccccc3)[C@@H](C)[C@H]2Cc2cccnc2)cc1	·	·	–	·	·	·	·
COC1C(CO)OC(n2c3c(Cl)cccc3c3c4c(c5c6cccc(Cl)c6[nH]c5c32)C(=O)NC4=O)C(O)C1O (configuration not stated)	·	·	–	·	–	·	·
CC1(C(=O)NS(=O)(=O)Cc2cccc(Cl)c2)CCN1C(=O)C/C=C/c1ccccc1 (configuration not stated)	·	·	–	·	·	·	·
CN(N)C(=S)Nc1ccc(Cl)cc1	–	–	–	–	–	31	–
COc1ccccc1N1C(=O)Cc2ccccc2C1=O	–	–	–	–	–	31.1	11.3
CC1(C(=O)Nc2ccc3ccccc3c2)CCC(=O)N1CCCn1ccnc1 (configuration not stated)	·	·	–	·	·	·	·
CN1CCN(C2=C(Cl)C(=O)N(c3ccc(Cl)c(Cl)c3)C2=O)CC1	–	–	–	–	–	68	2.3
CCc1ccc(S(=O)(=O)/N=C2\C=C(Nc3cccc(C(=O)O)c3)C(=O)c3ccccc32)cc1	–	–	–	–	–	94.9	0.419
Cc1[nH]nc2c1C(c1ccco1)C(C#N)=C(N)O2 (configuration not stated)	–	–	–	–	–	58	26
